# Assay results: publication PMC7862700, “An all-to-all approach to the identification of sequence-specific readers for epigenetic DNA modifications on cytosine”
# Key:
# Assay in all cases: DAPPL (digital affinity profiling via proximity ligation, sequencing); 10 mM Tris-HCl pH 7.5, 50 mM NaCl, 1 mM DTT, 4% glycerol, room temperature, 30 min; GST-TFs on glutathione beads, 16-mer random dsDNA library, 0.1% formaldehyde crosslink after washing; high values mean tight binding
# FLI1 = target: T1, FLI1 (Homo sapiens, UniProt Q01543 1-452); settings: protein: recombinant; tags: N-terminal GST; dsDNA, one strand shown
# T1 sequence: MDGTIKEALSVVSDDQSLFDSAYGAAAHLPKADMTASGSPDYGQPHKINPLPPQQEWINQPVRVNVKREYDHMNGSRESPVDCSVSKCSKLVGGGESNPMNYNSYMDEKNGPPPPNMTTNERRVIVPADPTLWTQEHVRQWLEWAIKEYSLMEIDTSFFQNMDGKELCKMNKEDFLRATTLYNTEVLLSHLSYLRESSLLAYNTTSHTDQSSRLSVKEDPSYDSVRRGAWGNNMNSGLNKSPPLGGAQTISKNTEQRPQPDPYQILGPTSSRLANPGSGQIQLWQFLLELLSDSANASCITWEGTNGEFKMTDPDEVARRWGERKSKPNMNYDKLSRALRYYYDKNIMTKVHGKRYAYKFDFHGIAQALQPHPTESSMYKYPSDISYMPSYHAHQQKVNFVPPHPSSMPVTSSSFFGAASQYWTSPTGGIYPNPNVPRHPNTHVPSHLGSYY
# Outline: (§1)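 After expression in yeast as GST fusions, human transcription factors were bound to glutathione beads, DNA-barcoded and mixed with a tag-only sample. The pools were incubated with 200 nmole of a 16-mer random double-stranded DNA library in Tris/NaCl/DTT/glycerol buffer (30 min, room temperature), washed and crosslinked with 0.1% formaldehyde. Proximity ligation with BsaI/T4 ligase ran for 1 h at 37 °C, before PCR amplification and sequencing on an Illumina NextSeq500. Binding signal is a hexamer's read frequency for a factor divided by its frequency for the tag-only sample.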
# ELK1 = target: T2, ELK1 (Homo sapiens, UniProt P19419 1-428); settings: protein: recombinant; tags: N-terminal GST; dsDNA, one strand shown
# T2 sequence: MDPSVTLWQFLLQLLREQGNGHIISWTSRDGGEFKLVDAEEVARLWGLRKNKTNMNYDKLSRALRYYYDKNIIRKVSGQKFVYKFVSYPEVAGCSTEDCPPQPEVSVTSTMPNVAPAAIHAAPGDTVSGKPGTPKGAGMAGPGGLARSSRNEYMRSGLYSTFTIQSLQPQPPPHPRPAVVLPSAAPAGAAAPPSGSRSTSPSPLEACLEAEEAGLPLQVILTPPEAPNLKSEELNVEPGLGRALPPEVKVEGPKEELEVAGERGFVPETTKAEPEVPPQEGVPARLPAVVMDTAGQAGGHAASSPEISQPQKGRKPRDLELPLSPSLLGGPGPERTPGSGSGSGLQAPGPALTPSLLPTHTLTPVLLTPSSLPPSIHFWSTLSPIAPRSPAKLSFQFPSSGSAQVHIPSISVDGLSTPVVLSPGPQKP
# Outline: as §1
# GABPA = target: T3, GABPA (Homo sapiens, UniProt Q06546 1-454); settings: protein: recombinant; tags: N-terminal GST; dsDNA, one strand shown
# T3 sequence: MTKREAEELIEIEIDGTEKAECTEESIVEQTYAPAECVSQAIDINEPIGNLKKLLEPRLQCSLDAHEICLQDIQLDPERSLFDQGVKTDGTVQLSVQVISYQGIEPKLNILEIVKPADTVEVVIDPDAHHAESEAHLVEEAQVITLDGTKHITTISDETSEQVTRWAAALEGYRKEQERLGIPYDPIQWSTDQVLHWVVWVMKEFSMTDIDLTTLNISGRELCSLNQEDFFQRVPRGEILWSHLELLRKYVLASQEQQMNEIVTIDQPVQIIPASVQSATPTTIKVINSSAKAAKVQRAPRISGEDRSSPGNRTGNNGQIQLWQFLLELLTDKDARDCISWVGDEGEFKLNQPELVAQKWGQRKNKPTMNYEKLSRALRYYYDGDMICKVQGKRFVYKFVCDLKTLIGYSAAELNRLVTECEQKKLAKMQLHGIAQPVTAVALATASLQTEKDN
# Outline: as §1
# ERG = target: T4, ERG (Homo sapiens, UniProt P11308 1-479); settings: protein: recombinant; tags: N-terminal GST; dsDNA, one strand shown
# T4 sequence: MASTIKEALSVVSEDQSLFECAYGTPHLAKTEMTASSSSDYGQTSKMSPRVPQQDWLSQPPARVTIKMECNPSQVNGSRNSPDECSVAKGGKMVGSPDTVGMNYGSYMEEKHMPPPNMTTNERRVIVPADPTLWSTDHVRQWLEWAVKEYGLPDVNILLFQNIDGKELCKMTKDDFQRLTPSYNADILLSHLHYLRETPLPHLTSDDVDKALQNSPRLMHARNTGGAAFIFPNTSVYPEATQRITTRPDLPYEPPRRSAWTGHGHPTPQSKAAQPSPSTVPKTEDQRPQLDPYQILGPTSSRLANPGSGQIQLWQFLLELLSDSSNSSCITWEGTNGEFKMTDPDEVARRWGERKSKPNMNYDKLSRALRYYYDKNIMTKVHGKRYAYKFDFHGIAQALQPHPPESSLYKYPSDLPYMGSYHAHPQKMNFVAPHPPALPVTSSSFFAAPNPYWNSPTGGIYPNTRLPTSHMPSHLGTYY
# Outline: as §1
# ELF1 = ELF1 (Homo sapiens, UniProt P32519 1-619); settings: protein: recombinant; tags: N-terminal GST; dsDNA, one strand shown
# Outline: as §1
# EHF = target: T5, EHF (Homo sapiens, UniProt Q9NZC4 1-300); settings: protein: recombinant; tags: N-terminal GST; dsDNA, one strand shown
# T5 sequence: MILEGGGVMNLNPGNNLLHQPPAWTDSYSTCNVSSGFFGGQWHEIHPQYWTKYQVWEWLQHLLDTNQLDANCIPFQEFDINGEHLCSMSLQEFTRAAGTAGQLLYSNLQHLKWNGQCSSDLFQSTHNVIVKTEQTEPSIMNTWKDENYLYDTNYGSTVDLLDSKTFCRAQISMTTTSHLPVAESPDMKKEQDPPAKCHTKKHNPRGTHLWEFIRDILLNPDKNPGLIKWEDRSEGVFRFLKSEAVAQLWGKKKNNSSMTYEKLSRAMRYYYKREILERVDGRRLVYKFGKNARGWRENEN
# Outline: as §1
# SPI1 = SPI1 (Homo sapiens, UniProt P17947 1-270); settings: protein: recombinant; tags: N-terminal GST; dsDNA, one strand shown
# Outline: as §1
# SPIB = SPIB (Homo sapiens, UniProt Q01892 1-262); settings: protein: recombinant; tags: N-terminal GST; dsDNA, one strand shown
# Outline: as §1
# ELK3 = target: T6, ELK3 (Homo sapiens, UniProt P41970 1-407); settings: protein: recombinant; tags: N-terminal GST; dsDNA, one strand shown
# T6 sequence: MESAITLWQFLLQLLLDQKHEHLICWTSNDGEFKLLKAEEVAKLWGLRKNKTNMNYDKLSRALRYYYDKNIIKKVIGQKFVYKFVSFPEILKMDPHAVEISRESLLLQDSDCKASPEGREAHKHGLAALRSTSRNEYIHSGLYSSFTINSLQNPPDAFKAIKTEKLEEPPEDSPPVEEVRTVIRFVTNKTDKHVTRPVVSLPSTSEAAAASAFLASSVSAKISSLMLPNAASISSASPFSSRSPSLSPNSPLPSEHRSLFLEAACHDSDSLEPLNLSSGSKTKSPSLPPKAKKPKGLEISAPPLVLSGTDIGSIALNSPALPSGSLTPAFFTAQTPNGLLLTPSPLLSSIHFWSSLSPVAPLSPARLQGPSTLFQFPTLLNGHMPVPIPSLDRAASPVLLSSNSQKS
# Outline: as §1
# FEV = target: T7, FEV (Homo sapiens, UniProt Q99581 1-238); settings: protein: recombinant; tags: N-terminal GST; dsDNA, one strand shown
# T7 sequence: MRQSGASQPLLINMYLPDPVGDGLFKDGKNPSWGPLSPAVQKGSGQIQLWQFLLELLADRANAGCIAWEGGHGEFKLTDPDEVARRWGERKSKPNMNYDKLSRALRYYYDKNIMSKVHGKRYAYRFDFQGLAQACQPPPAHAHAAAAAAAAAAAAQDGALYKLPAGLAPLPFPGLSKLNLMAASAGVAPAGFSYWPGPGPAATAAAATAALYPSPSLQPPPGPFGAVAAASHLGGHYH
# Outline: as §1
# ETV5 = ETV5 (Homo sapiens, UniProt P41161 1-510); settings: protein: recombinant; tags: N-terminal GST; dsDNA, one strand shown
# Outline: as §1
# HSF1 = HSF1 (Homo sapiens, UniProt Q00613 1-529); settings: protein: recombinant; tags: N-terminal GST; chain copies: 3; dsDNA, one strand shown
# Outline: as §1
# SPIC = target: T8, SPIC (Homo sapiens, UniProt Q8N5J4 1-248); settings: protein: recombinant; tags: N-terminal GST; dsDNA, one strand shown
# T8 sequence: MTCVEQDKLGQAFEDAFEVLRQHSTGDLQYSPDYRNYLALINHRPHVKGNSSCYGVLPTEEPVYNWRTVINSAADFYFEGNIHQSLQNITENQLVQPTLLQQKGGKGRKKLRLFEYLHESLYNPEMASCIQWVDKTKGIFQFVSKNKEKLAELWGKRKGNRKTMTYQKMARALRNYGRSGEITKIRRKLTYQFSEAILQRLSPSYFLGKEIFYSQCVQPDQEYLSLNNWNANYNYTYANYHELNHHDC
# Outline: as §1
# ELF4 = ELF4 (Homo sapiens, UniProt Q99607 1-663); settings: protein: recombinant; tags: N-terminal GST; dsDNA, one strand shown
# Outline: as §1
# ELK4 = target: T9, ELK4 (Homo sapiens, UniProt P28324-2 1-405); settings: protein: recombinant; tags: N-terminal GST; dsDNA, one strand shown
# T9 sequence: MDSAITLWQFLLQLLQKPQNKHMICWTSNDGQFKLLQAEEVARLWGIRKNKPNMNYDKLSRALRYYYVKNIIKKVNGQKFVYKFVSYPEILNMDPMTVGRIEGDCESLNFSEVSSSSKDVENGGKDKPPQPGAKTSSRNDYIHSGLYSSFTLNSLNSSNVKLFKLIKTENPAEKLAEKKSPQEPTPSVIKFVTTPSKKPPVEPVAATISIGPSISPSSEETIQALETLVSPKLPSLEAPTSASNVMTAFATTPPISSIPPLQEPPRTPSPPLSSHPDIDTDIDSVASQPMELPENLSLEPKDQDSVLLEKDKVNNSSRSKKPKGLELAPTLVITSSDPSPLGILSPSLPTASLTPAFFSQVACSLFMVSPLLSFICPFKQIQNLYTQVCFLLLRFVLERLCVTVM
# Outline: as §1
# ETV2 = target: T10, ETV2 (Homo sapiens, UniProt O00321 1-342); settings: protein: recombinant; tags: N-terminal GST; dsDNA, one strand shown
# T10 sequence: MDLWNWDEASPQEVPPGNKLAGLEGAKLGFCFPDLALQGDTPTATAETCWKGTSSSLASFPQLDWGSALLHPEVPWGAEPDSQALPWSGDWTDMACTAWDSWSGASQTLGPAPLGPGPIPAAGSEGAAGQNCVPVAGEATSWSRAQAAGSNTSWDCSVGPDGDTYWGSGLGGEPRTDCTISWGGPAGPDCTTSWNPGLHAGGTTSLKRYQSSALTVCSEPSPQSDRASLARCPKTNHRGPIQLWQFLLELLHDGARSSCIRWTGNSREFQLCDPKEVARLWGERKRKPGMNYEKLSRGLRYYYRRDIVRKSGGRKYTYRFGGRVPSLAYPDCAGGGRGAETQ
# Outline: as §1
# ELF3 = target: T11, ELF3 (Homo sapiens, UniProt P78545 1-371); settings: protein: recombinant; tags: N-terminal GST; dsDNA, one strand shown
# T11 sequence: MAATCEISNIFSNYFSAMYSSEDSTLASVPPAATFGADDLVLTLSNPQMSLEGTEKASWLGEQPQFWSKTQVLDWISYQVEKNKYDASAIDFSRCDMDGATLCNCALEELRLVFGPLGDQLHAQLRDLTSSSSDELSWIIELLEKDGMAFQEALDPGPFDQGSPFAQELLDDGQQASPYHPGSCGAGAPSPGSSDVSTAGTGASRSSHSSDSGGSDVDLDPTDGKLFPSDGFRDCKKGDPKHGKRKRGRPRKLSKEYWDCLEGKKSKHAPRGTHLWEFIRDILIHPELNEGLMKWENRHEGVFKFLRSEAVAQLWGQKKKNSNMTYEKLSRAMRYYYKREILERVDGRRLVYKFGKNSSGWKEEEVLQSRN
# Outline: as §1
# CRX = CRX (Homo sapiens, UniProt O43186 1-299); settings: protein: recombinant; tags: N-terminal GST; dsDNA, one strand shown
# Outline: as §1
# ETV1 = ETV1 (Homo sapiens, UniProt P50549 1-477); settings: protein: recombinant; tags: N-terminal GST; dsDNA, one strand shown
# Outline: as §1
# Chain of SPIB (Q01892 whole entry): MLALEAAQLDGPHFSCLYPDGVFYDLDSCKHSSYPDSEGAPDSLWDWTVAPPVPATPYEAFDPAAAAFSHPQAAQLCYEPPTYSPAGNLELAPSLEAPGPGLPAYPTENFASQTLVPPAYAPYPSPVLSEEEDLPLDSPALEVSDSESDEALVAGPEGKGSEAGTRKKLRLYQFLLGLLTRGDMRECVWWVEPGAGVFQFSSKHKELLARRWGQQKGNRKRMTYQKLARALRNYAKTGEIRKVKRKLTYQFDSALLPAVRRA
# Chain of HSF1 (Q00613 whole entry): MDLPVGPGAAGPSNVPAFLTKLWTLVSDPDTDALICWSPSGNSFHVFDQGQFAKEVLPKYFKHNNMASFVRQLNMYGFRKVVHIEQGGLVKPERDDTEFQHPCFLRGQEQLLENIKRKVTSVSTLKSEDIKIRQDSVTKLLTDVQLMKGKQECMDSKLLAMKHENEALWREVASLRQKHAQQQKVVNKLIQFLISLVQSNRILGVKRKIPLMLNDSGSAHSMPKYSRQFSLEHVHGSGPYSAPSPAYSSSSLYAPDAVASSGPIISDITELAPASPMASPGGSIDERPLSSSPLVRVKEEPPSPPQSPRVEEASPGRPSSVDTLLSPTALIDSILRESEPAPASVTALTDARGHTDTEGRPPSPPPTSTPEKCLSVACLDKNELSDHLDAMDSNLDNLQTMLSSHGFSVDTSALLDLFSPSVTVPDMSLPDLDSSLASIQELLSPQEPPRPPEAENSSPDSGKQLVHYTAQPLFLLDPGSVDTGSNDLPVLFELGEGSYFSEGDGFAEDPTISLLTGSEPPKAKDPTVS
# Chain of CRX (O43186 whole entry): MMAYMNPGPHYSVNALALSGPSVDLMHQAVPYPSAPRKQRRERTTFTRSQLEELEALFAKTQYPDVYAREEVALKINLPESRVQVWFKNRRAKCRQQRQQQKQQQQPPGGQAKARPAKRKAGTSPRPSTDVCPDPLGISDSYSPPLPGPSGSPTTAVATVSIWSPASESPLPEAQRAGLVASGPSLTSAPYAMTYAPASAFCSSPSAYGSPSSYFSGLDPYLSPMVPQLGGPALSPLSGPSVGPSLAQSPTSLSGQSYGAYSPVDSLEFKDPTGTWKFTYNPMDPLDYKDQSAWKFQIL
# Chain of ETV1 (P50549 whole entry): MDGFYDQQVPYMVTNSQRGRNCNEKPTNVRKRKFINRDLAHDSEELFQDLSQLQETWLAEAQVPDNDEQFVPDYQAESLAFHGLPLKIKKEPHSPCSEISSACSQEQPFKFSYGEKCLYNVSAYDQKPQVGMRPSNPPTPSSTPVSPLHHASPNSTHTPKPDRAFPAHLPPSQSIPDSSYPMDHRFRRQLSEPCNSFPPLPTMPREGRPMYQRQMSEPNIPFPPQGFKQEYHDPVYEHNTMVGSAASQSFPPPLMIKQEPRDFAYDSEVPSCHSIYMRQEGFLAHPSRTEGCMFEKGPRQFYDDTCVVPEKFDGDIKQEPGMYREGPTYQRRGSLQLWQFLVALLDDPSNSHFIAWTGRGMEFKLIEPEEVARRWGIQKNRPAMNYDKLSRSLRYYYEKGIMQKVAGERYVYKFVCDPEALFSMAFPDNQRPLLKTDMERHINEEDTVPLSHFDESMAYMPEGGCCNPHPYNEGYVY
# Chain of ELF4 (Q99607 whole entry): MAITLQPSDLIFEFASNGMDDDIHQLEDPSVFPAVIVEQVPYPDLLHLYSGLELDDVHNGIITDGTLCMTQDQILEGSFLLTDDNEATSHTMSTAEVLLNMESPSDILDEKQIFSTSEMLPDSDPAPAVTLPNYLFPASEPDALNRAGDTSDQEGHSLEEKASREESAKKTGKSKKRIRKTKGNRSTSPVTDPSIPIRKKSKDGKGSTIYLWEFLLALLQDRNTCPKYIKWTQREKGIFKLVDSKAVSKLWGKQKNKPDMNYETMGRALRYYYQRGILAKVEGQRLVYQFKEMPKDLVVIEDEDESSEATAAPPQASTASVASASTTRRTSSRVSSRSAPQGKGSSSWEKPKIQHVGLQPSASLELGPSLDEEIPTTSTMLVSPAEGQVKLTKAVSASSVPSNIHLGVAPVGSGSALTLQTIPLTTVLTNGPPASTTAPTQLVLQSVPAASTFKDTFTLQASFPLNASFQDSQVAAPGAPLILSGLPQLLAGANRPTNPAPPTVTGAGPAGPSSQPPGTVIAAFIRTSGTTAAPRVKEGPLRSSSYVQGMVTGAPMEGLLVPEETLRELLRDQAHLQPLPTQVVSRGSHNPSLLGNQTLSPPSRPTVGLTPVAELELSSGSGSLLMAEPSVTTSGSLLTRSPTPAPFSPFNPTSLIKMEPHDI
# Chain of ETV5 (P41161 whole entry): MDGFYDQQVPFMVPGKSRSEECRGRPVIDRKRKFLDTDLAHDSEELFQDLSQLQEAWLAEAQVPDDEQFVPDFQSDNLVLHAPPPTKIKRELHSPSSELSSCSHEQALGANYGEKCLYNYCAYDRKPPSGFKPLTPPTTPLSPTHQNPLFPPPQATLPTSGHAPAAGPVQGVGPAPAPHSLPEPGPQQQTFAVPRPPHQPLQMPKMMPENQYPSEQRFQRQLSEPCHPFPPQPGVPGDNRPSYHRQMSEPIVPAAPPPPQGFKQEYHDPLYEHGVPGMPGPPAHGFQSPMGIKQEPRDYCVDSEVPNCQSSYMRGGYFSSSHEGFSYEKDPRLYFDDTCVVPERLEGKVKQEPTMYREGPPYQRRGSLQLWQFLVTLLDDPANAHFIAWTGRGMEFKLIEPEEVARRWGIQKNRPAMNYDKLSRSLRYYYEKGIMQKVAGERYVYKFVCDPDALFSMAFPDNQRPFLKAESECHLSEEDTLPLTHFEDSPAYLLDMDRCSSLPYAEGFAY
# Chain of ELF1 (P32519 whole entry): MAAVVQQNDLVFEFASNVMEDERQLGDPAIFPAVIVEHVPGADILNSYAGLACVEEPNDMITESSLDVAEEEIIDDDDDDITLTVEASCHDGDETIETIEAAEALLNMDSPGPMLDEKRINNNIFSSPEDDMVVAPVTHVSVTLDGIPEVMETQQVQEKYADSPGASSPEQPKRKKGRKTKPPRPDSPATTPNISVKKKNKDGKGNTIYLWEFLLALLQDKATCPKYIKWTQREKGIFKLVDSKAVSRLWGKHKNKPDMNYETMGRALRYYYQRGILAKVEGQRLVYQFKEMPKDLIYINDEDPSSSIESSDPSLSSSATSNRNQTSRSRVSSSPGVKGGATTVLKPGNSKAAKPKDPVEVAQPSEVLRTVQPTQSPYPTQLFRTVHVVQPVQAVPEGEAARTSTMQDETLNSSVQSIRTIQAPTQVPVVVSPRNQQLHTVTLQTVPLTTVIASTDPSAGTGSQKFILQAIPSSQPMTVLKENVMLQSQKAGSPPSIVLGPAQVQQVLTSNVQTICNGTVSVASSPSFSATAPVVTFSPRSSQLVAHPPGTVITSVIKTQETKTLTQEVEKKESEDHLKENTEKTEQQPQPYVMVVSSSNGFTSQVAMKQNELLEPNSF
sequence,measurement,setting,value
CATGCT,binding signal,FLI1,"1.33 fold enrichment (6-mer frequency, TF over GST control)"
same,binding signal,ELK1,"1.2 fold enrichment (6-mer frequency, TF over GST control)"
same,binding signal,GABPA,"1.21 fold enrichment (6-mer frequency, TF over GST control)"
same,binding signal,ERG,"1.23 fold enrichment (6-mer frequency, TF over GST control)"
same,binding signal,ELF1,"1.23 fold enrichment (6-mer frequency, TF over GST control)"
same,binding signal,EHF,"1.24 fold enrichment (6-mer frequency, TF over GST control)"
same,binding signal,SPI1,"1.11 fold enrichment (6-mer frequency, TF over GST control)"
same,binding signal,SPIB,"1.25 fold enrichment (6-mer frequency, TF over GST control)"
same,binding signal,ELK3,"1.3 fold enrichment (6-mer frequency, TF over GST control)"
same,binding signal,FEV,"1.22 fold enrichment (6-mer frequency, TF over GST control)"
same,binding signal,ETV5,"1.13 fold enrichment (6-mer frequency, TF over GST control)"
same,binding signal,HSF1,"1.13 fold enrichment (6-mer frequency, TF over GST control)"
same,binding signal,SPIC,"1.34 fold enrichment (6-mer frequency, TF over GST control)"
same,binding signal,ELF4,"1.15 fold enrichment (6-mer frequency, TF over GST control)"
same,binding signal,ELK4,"1.3 fold enrichment (6-mer frequency, TF over GST control)"
same,binding signal,ETV2,"1.35 fold enrichment (6-mer frequency, TF over GST control)"
same,binding signal,ELF3,"1.27 fold enrichment (6-mer frequency, TF over GST control)"
same,binding signal,CRX,"1.1 fold enrichment (6-mer frequency, TF over GST control)"
same,binding signal,ETV1,"1.19 fold enrichment (6-mer frequency, TF over GST control)"
